Source: PubChem BioAssay
The list is not random: actives were taken first. Their share in the collection is about 4.3%.
FGF22 binding = binders of recombinant human FGF22 by thermal shift. Q9HCT0. SYPRO orange fluorescence; percent of sucrose octasulfate shift, DMSO zero. activity (Tm shift, normalised), % at 9.99 µM. actives 1.5% (n = 340,000). AID 651658;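 active = mean Tm shift, scaled 0 neutral to 100 positive control, at about 1.3% or above, every replicate too, limit read from the data; inconclusive = no clear call, values can overlap the other calls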
Target sequence (Q9HCT0 whole entry, looked up): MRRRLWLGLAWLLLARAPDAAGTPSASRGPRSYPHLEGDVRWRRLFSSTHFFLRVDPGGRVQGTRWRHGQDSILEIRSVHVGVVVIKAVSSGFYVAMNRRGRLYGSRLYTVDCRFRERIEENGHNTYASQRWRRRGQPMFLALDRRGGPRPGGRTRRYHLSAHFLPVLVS
MITF act = activators of MITF-driven TRPM1 promoter activity in SK-MEL-5 cells; SK-MEL-5 TRPM1-promoter luciferase, 24 h; % of positive control, neutral wells = 0; activation, % at 12.5 µM; actives 0.75% (n = 300,000); AID 588334;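 active = mean activation of at least 80% with every replicate also reaching 80%; inconclusive = mean reaches 80% but some replicate falls short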;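 note: 0% = neutral control wells and 100% = parthenolide positive control wells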
Wnt act = activators of Wnt/beta-catenin signaling; Wnt/beta-catenin reporter cell assay, activator, plate reader; activation, % at 9.35 µM; actives 1.2% (n = 300,000); in the data active = activation above about 30%, passing the limit was not always enough; inconclusive = no clear call, values can overlap the other calls;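 note: 0% = neutral control wells and 100% = positive control wells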
esBAF inh = blocks esBAF chromatin remodeling in mouse ES cells; reporter increase, % at 12.5 µM; actives 2% (n = 350,000); Bmi1-luciferase knock-in reporter, 24 h; 100% = twice the neutral-well signal; in the data active = activation above about 40%; inconclusive = no clear call, values can overlap the other calls;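 note: 0% = median of the plate's neutral control wells and 100% = double that signal; a rise in the Bmi1 reporter signal indicates esBAF inhibition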
SMARCA2 act = increases SMARCA2 function in MMTV reporter cells. actives 1% (n = 370,000). AID 652017. MG213 cells, MMTV-luciferase reporter, dexamethasone, overnight. activation, % at 9.1 µM; in the data active = activation above about 7.8%;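 note: 0% = vehicle wells and 100% = reference activator wells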
AF4-AF9 inh = MLL-AF4/AF9 protein interaction inhibition; inhibition, % at 10 µM; actives 0.47% (n = 350,000); AlphaScreen, biotin-AF4 peptide binding to FLAG-AF9; AID 651704; P42568;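 active = every replicate reaching a set inhibition limit, whatever the replicate mean, cut at about 25% in these data; inconclusive = mean inhibition reaches that limit but some replicates miss it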;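 note: 0% = plate neutral control median and 100% = total signal loss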
AlphaScreen intf = interferes with the AlphaScreen assay signal | shares compounds with AF4-AF9 inh | AlphaScreen interference counter-screen, signal luminescence | AC50, µM (doses to about 12 µM), for inactives: at the highest dose activity change, negative = inhibition | actives 45% (n = 530); cut-off not given, nearly all actives have AC50 up to about 14 µM
Active calls of the source: *; u = inconclusive; x = no result shown; ! = not confirmed by another sample.

SMILES	FGF22 binding	MITF act	Wnt act	esBAF inh	SMARCA2 act	AF4-AF9 inh	AlphaScreen intf
CCC(COC(=O)Nc1cccc(C)c1C)NC(=O)OCC(C)C (stereo not drawn)	x	2	x	-5	-4	x	x
CN(C)c1cccc2c1C(=O)c1ccccc1C2=O	0	-4	-2	x	6	43*	13µM*
COc1ccc(OC)c(S(=O)(=O)N2CCC(c3cn4ccccc4n3)CC2)c1	x	x	x	x	-3	x	x
C[C@@H]1NC(=O)N[C@@H]1CCCCCC(=O)O	0	10	-3	-7	-3	90*	1.1µM*
CCOc1ccc(NC(=O)c2cnccn2)cc1	x	22	12	-34	6	x	x
COc1ccccc1NC(c1cccnc1)c1ccc2cccnc2c1O (stereo not drawn)	0	-10	11	-4	-2	48*	-25%
CCOC(=O)C1CCCCN1Cc1ccc(F)cc1 (stereo not drawn)	0	2	-2	3	3	-23	x
COc1ccc2c3c(n(C)c2c1)[C@H](CO)NCC31CN(Cc2ccncc2)C1	0	x	x	x	x	4	x
Cc1ccc(-n2cc(CNCCn3nc(C)cc3C)c(-c3ccc(F)cc3)n2)cc1	0	19	0	-9	-1	4	x
Nc1ccc(N)c(C(=O)O)c1	x	-24	-2	-6	x	27*	-8%
CCCC(=O)NC(c1ccc(N(C)C)cc1)c1ccc2cccnc2c1O (stereo not drawn)	0	-72	2	-67	-3	50*	1.5µM*
Cc1ccc(-c2c(C)n([O-])c3c([n+]2=O)CCCC3)cc1	0	7	4	x	0	-2	x
CN(C)c1ccc(N=Nc2ccccc2Br)cc1	0	9	28	-31	6	35*	12µM*
COc1ccccc1N(C(C)=O)C1=C(Cl)C(=O)c2ccccc2C1=O	-1	x	-5	2	-11	28*	4.4µM*
C[C@@H]1CCCCO[C@H](CN(C)Cc2ccc(Cl)c(Cl)c2)[C@@H](C)CN([C@H](C)CO)C(=O)c2cc(N(C)C)ccc2O1	43*!	x	-1	-2	-1	50*!	-38%
Cc1ccc(NC(=O)c2ccc(S(=O)(=O)N3CCOCC3)cc2)cc1	0	31	0	15	2	-3	x
Oc1cc(-c2ccncc2)cc2cccnc12	0	x	3	-80	0	29*	9.1µM*
NCCCC[C@@H]1NC(=O)c2cc([N+](=O)[O-])cc(F)c2NCCCC[C@@H](C(N)=O)NC(=O)CNC1=O	0	2	-1	x	0	42*	-26%
Cc1noc(C)c1NC(=O)Nc1ccc2c(c1)CC(=O)N([C@@H](C)CO)C[C@@H](C)[C@H](CN(C)C(=O)NC(C)C)O2	0	x	x	0	x	x	x
Cc1ccnc(NC(c2cccnc2)c2ccc3cccnc3c2O)c1 (stereo not drawn)	0	-9	2	x	-6	82*	1.5µM*
CC1=C/C(=C(\c2cc(C)c(O)c(Br)c2)c2ccccc2S(=O)(=O)O)C=C(Br)C1=O	0	-36	-1	-31	-2	52*	8.9µM*
O=C1C2C(c3ccccc3)CC=CC2[C@H](c2ccc3ccccc3c2)N1Cc1ccccc1 (stereo partly drawn)	0	19	-9	0	-1	-5	x
CN(C)c1cccc2c(C=C(C#N)C#N)ccc(N(C)C)c12	-1	-11	x	x	-2	51*	-23%
COc1cc(NC(=O)c2ccc([N+](=O)[O-])o2)ccc1NC(=O)c1ccco1	0	-84	6	20	-2	1	x
CNC[C@H](Cc1ccccc1)NC[C@@H](Cc1cccc2ccccc12)NCCc1ccc(C)cc1	0	5	-14	-45	0	45*	-24%
SMILES	FGF22 binding	MITF act	Wnt act	esBAF inh	SMARCA2 act	AF4-AF9 inh	AlphaScreen intf
COc1ccc(-n2cc(CNCCc3cnc[nH]3)c(-c3cccc(F)c3)n2)cc1	43	23	x	x	1	30*	-19%
CNC(=O)C[C@H]1CC[C@H]2[C@H](COc3ccc(NS(=O)(=O)c4ccc(F)cc4)cc3C(=O)N2C)O1	0	x	x	0	x	x	x
CCN(CC)c1ccc(CNc2ccc3c(c2)ncn3C(C)(C)C)cc1	-1	-9	0	-5	-3	41*	9µM*
COc1ccc(CNC(=O)c2ccncc2)cc1	0	-3	1	0	-2	2	x
CCNc1nc(NCc2ccccc2)nc(SCC(N)=O)n1	0	3	-1	-2	-2	0	x
C[C@@H]1CN([C@@H](C)CO)C(=O)c2cccc(NC(=O)Nc3cccc4ccccc34)c2O[C@@H]1CN(C)Cc1ccc(C(F)(F)F)cc1	-1	x	x	x	x	1	x
CCN(CC)CCOc1ccc(/C(=C(/Cl)c2ccccc2)c2ccccc2)cc1	0	-11	-5	-14	-6	31*!	-22%
COc1ccc(CC(=O)c2ccc(O)cc2O)cc1	0	47	-1	31	5	0	x
COc1cc(/C=N/Nc2ccc(F)cc2F)cc(OC)c1OC	0	1	1	x	-2	5	x
COc1cccc2sc(N(CCCN(C)C)C(=O)c3ccc(S(=O)(=O)N4CCCc5ccccc54)cc3)nc12	0	-19	-1	-8	-1	36*	-18%
O=C(COC(=O)c1ccccc1O)Nc1cccc(S(=O)(=O)NC2=NCCCCC2)c1	0	-3	-1	4	1	0	x
CC1(C(=O)NS(=O)(=O)c2ccc(Cl)cc2)CCN1C(=O)c1cccc(F)c1 (stereo not drawn)	0	x	-1	-4	-4	-3	x
O=C1c2ccccc2NC(c2ccc(-c3ccccc3F)o2)N1O (stereo not drawn)	0	u	u	32	3	0	x
CC=Cc1ccc2n(c1=O)C[C@H]1[C@H](CO)[C@@H](C(=O)NCc3ccc(F)cc3)[C@@H]2N1CCC (mixture of isomers)	0	x	x	0	x	1	x
O=C(c1ccc2c(c1)[nH]c(=S)n1c3ccccc3nc21)N1CCN(c2ncccn2)CC1	x	-3	-2	2	0	x	x
COc1cc(O)c(C(CCN2CCN(c3ccccc3)CC2)c2ccc(N(C)C)cc2)c(OC)c1 (stereo not drawn)	-1	12	-3	1	0	50*	-23%
CC[C@H](C)[C@@H]1NC(=O)c2cc([N+](=O)[O-])cc(F)c2NCCCC[C@@H](C(N)=O)NC(=O)[C@H](CCCCN)NC1=O	0	11	2	-7	-1	u	-18%
Cc1ccc2nc(NC(=O)c3ccc(Br)o3)sc2c1	0	x	16	-6	7	-3	x
